Results published in PubChem BioAssay (NCATS).
Results filed as inconclusive are left out. A number with no mark means an inactive call. Activity calls are given as the source filed them. Calls follow the shape of the dose curve; as a rule, active = well fitted cell-killing curve with a large enough effect; inconclusive = small, poorly fitted or top-dose-only effect; inactive = flat fitted curve, though single readings scatter.

test: Cellular viability qHTS for adrenocortical cancer (ACC) cell line NCI-H295R (AID 1963990); conditions: CellTiter-Glo ATP luminescence, 48 h; series mostly up to 46.1 µM; activity change, negative = viability loss: at the top concentration; also: nearly all actives have a fitted effect of over 60% in size;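 as to activity change, negative = viability loss: 0% = DMSO only wells and -100% = full killing with cytotoxic reference compound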
How it was run: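 Viability of NCI-H295R after 48 h of treatment (final up to 46 uM) measured through cellular ATP luminescence.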
Potency is read from the fitted curve at half-maximal effect.

Row | SMILES | activity change, negative = viability loss | Potency
1 | C[C@]12C=CC(=O)C=C1[C@@H](F)C[C@@H]1[C@@H]2[C@@H](O)C[C@@]2(C)[C@H]1CC[C@]2(O)C(=O)CO | -0.767% | –
2 | C/C(=N/NC(=O)c1ccncc1)C(=O)O | -17% | –
3 | CC(=O)N[C@@H](CC(C)C)C(=O)O | -1.66% | –
4 | COc1cccc(Nc2ncnn3ccc(CN4CC[C@@H](N)[C@H](O)C4)c23)c1 | -17.7% | –
5 | C=C[C@H]1CN2CC[C@H]1C[C@@H]2[C@@H](O)c1ccnc2ccc(OC)cc12 | 6.47% | –
6 | [O-][n+]1cccc(CO)c1 | 2.78% | –
7 | CC(=O)NC(CS)C(=O)O (stereo not given) | -3.44% | –
8 | Nc1ncnc2c1c(-c1cccc(OCc3ccccc3)c1)cn2C1CC(CN2CCCC2)C1 (stereo not given) | – | 2.24 µM (active)
9 | Nc1c2c(nc3c1CCC3)CCCC2 | -15.4% | –
10 | Cc1cc2c(C(C)C)c(O)c(O)c(C=O)c2c(O)c1-c1c(C)cc2c(C(C)C)c(O)c(O)c(C=O)c2c1O | – | 8.2 µM (active)
11 | COc1cc(OC)c(/C=C/S(=O)(=O)Cc2ccc(OC)c(NCC(=O)O)c2)c(OC)c1 | – | 0.0224 µM (active)
12 | O=C(OOC(=O)c1ccccc1)c1ccccc1 | 2.42% | –
13 | c1cn2cc(-c3ccc4cn[nH]c4c3)nc(Nc3ccc(N4CCOCC4)cc3)c2n1 | -20.9% | –
14 | CCOC(=O)C1=C(C)NC(C)=C(C(=O)OCC)C1c1ccccc1/C=C/C(=O)OC(C)(C)C | – | 6.51 µM (active)
15 | C[C@H](CN(C)C)Oc1nc(Nc2cc3cccc(Cl)c3cn2)cnc1C#N | – | 2.24 µM (active)
16 | COc1cc(C)[nH]c(=O)c1CN1CCc2c(Cl)cc([C@H](OC)C3COC3)c(Cl)c2C1=O | -9.55% | –
17 | Clc1cc2c(NC3CCCC3)nnc(-c3ccncc3)c2cc1Cl | 1.9% | –
18 | CCCCC1(COC(=O)CCC(=O)O)C(=O)N(c2ccccc2)N(c2ccccc2)C1=O | -10.7% | –
19 | CN1CCN(C2CCC(n3cc(-c4ccc(Oc5ccccc5)cc4)c4c(N)ncnc43)CC2)CC1 (stereo not given) | – | 7.08 µM (active)
20 | CC(C)NCC(O)c1cc(O)cc(O)c1 (stereo not given) | -10.2% | –

Row | SMILES | activity change, negative = viability loss | Potency
21 | O=C(CCOCCOCCOCCOCCC(=O)Nc1c(I)cc(I)c(C(=O)O)c1I)Nc1c(I)cc(I)c(C(=O)O)c1I | -6.21% | –
22 | N[C@@H]1CN(c2c(F)cc3c(=O)c(C(=O)O)cn([C@@H]4C[C@@H]4F)c3c2Cl)CC12CC2 | -10.5% | –
23 | Cc1onc(-c2c(Cl)cccc2Cl)c1C(=O)Cl | -1.71% | –
24 | C=CC(=O)Nc1cc(Nc2nccc(-c3cn(C)c4ccccc34)n2)c(OC)cc1N(C)CCN(C)C | – | 3.98 µM (active)
25 | CCCCCCCCCCCCCCCC[N+](C)(C)CCN(Cc1ccc(OC)cc1)c1ncccn1 | – | 16.4 µM (active)
26 | O=C(NO)c1ccc(C2=Nc3ccccc3Oc3ccccc32)cc1 | – | 5.01 µM (active)
27 | O=C(NCCCNC(=O)c1ccc[nH]c1=O)c1cc(-c2ccccc2)on1 | – | 15.8 µM (active)
28 | O=C(O)CCC(=O)c1ccc(-c2ccccc2)cc1 | -9.24% | –
29 | CNC(=O)c1cccc2cc(Oc3ccnc4cc(OCC5(N)CC5)c(OC)cc34)ccc12 | – | 22.4 µM (active)
30 | Nc1ccc(S(=O)(=O)c2ccc(N)cc2)cc1 | 2.53% | –
31 | CN(C)CCOc1ccc(-c2nc(-c3ccc4c(c3)CC/C4=N\O)c(-c3ccncc3)[nH]2)cc1 | – | 28.2 µM (active)
32 | Cc1cc(OCCCc2c3n(c4c(-c5c(C)nn(C)c5C)c(Cl)ccc24)[C@H](C)CN(c2cn(C)c4ccc(C(=O)O)cc24)C3=O)cc(C)c1Cl | – | 2 µM (active)
33 | C[C@@H]1O[C@@H](OC[C@H]2O[C@@H](Oc3c(-c4ccc(O)c(O)c4)oc4cc(O)cc(O)c4c3=O)[C@H](O)[C@@H](O)[C@@H]2O)[C@H](O)[C@H](O)[C@H]1O | 1.81% | –
34 | C=CC(=O)Nc1cccc(Nc2nc(Nc3ccc(NC4CN(CCF)C4)cc3OC)ncc2C(F)(F)F)c1 | – | 8.91 µM (active)
35 | CC1=C(/C=C/C(C)=C/C=C/C(C)=C/C(=O)O)C(C)(C)CCC1 | -14.4% | –
36 | Nc1ccc(O)c([N+](=O)[O-])c1 | 4.76% [at 92.7 µM] | –
37 | O=C1OC(COc2ccccc2[N+](=O)[O-])CC1Cc1ccccc1 (stereo not given) | -2.58% | –
38 | CC(C)=CCC/C(C)=C/CO | -3.43% | –
39 | O=S(=O)(O)c1cc(I)c(O)c2ncccc12 | 7.85% | –
40 | CC(C)(C)CC(C)(C)c1ccc(O)c(-n2nc3ccccc3n2)c1 | -0.254% | –
